PubChem BioAssay (NCI)
The panel holds about 79,000 compounds, 15% with a hit somewhere; the sample as a whole holds those more often. Calls of active or inactive are those of the source. Rule as the data show it: active = growth inhibition above about 70%; inactive = the rest.

How the values were obtained:
[1] = NCI Yeast Anticancer Drug Screen. Data for the rad50 strain (AID 155);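 also: 0% = growth of vehicle-only cultures of the same strain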; conditions: S. cerevisiae rad50 strain growth inhibition; at 50.0 µM; active compounds read high
How it was run: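 Growth of the mutant yeast was measured after compound exposure and referenced to vehicle-treated cultures.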

[2] = NCI Yeast Anticancer Drug Screen. Data for the mec2-1 strain (AID 157); conditions: S. cerevisiae mec2-1 strain, at 50.0 µM, active compounds read high
How it was run: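 Vehicle-treated cultures served as reference for growth inhibition of compound-exposed mec2-1 yeast.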

[3] = NCI Yeast Anticancer Drug Screen. Data for the sgs1 mgt1 strain (AID 161);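 also: 0% = growth of cultures given vehicle only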; conditions: S. cerevisiae sgs1 mgt1 strain, at 50.0 µM, active compounds read high
How it was run: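 Mutant yeast exposed to compound; growth scored against vehicle-only wells.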

[4] = NCI Yeast Anticancer Drug Screen. Data for the cln2 rad14 strain (AID 165);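 also: 0% = growth equal to vehicle treated cultures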; conditions: S. cerevisiae cln2 rad14 strain, at 50.0 µM, active compounds read high
How it was run: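 Each compound was tested on cln2 rad14 yeast. Inhibition of growth was calculated against vehicle-exposed controls.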

[5] = NCI Yeast Anticancer Drug Screen. Data for the bub3 strain (AID 167); conditions: S. cerevisiae bub3 mutant strain, at 50.0 µM, active compounds read high
How it was run: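 Whole-cell yeast assay. The mutant strain was incubated with compounds, and growth inhibition was determined by comparison with vehicle-treated cells.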

[6] = NCI Yeast Anticancer Drug Screen. Data for the mlh1 rad18 strain (AID 175); conditions: S. cerevisiae mlh1 rad18 strain growth inhibition; at 50.0 µM; active compounds read high
How it was run: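 Vehicle-treated cultures served as the reference for growth inhibition in a yeast strain carrying DNA damage repair alterations exposed to each compound.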

Measured: growth inhibition

NCCOCC(N)C(=O)O (stereo not given)
inactive: [1] -9.3% | [2] -14.4% | [3] -52.4% | [4] -27.1% | [5] -51% | [6] 8.4%

CCc1ccc(NC(=O)c2cc(OC)c(OC)c(OC)c2)cc1
inactive: [1] 1.1% | [2] 29.4% | [3] 2.6% | [4] -12.3% | [5] 17.5% | [6] 29.2%

Cc1nc(N)nc2ccccc12
inactive: [1] 3.15% | [2] -25.3% | [3] -16% | [4] -5.8% | [5] -7.9% | [6] -16.1%

OCC(O)C1OC2CC1Nc1ccccc1N2 (stereo not given)
inactive: [1] -30.6% | [2] -21.3% | [3] 9.6% | [4] 17.3% | [5] -15.1% | [6] -12.7%

COC(=O)C(Cc1c[nH]c2ccccc12)NC(=O)C(Cc1cnc[nH]1)NC(=O)C1CCC(=O)N1C(=O)OCc1ccccc1 (stereo not given)
inactive: [1] -10.2% | [2] -3.55% | [3] -2% | [4] -2.35% | [5] -1.35% | [6] -5.1%

Brc1ccc(N=C2NN=CC2(c2ccccc2)c2ccccc2)cc1
inactive: [1] 25.6% | [2] 1.75% | [3] 6.75% | [4] 4.85% | [5] 19.6% | [6] -1.15%

Cc1cc(=O)[nH]c2c1CCCC2
inactive: [1] -13.7% | [2] 10.8% | [3] 10% | [4] -38.4% | [5] -26.6% | [6] 8.25%

COc1ccc(CCNCCCC2c3ccccc3-c3ccccc32)cc1OC
inactive: [1] 28.8% | [2] -3.4% | [3] 6.55% | [4] 12.5% | [5] -19.1% | [6] -34.1%

O=C(COc1cc(Cl)c(Cl)cc1Cl)Nc1ccc(N=Nc2ccccc2)cc1
inactive: [1] 2% | [2] 3.55% | [3] -12.6% | [4] -9.55% | [5] 2.75% | [6] -7.95%

CN(C)CCNC(=O)CN
inactive: [1] 0.15% | [2] -12.2% | [3] 4.1% | [4] -0.6% | [5] 5.9% | [6] 2.75%

C/C(=N/N(C=O)C[n+]1ccccc1)C(CN(CC(C)C)CC(C)C)C(=O)Nc1ccc(C)cc1C (stereo not given)
inactive: [1] -10.4% | [2] 40% | [3] -14.5% | [4] 31.5% | [5] 19.9% | [6] 19.9%

CC(=O)C1=C(C)NC2C=CC=CN12 (stereo not given)
inactive: [1] 3.95% | [2] -6.9% | [3] 15.5% | [4] 17.9% | [5] 7.3% | [6] 12.9%

CCCCCC(O)C(C)C (stereo not given)
inactive: [1] 1.5% | [2] -2.55% | [3] -8.65% | [4] -36.8% | [5] 15.7% | [6] 6.8%

Cc1ccc(OP2(Oc3ccc(C)cc3)=NP(Oc3ccc(C)cc3)(Oc3ccc(C)cc3)=NP(Oc3ccc(C)cc3)(Oc3ccc(C)cc3)=N2)cc1
inactive: [1] 10.6% | [2] -4.15% | [3] -17.6% | [4] -4.5% | [5] 2.7% | [6] 0.4%

CN(C)C12CCCCCC1S(=O)(=O)C2 (stereo not given)
inactive: [1] -0.05% | [2] -20.1% | [3] 0.85% | [4] -17.6% | [5] -22.4% | [6] 3.45%

N#CCc1ccc(-c2ccccc2)cc1
inactive: [1] -2.75% | [2] 20.9% | [3] 3.3% | [4] -31.9% | [5] -19.6% | [6] 6.25%

COc1ccccc1OC(C)=O
inactive: [1] -5.2% | [2] -14.4% | [3] -2.3% | [4] -8.2% | [5] -1.35% | [6] 17.9%

COC(=O)C1OC1c1ccncc1 (stereo not given)
inactive: [1] 19.1% | [2] 6.15% | [3] 32.3% | [4] 5.3% | [5] 0.1% | [6] 5.5%

O=C1c2ccccc2C2CC1c1ccccc12 (stereo not given)
inactive: [1] 6.35% | [2] -1.6% | [3] -1.7% | [4] -7.7% | [5] -16.4% | [6] -5.4%

CCC(C)NC(=O)c1cccc2c1-c1ccccc1C2=O (stereo not given)
inactive: [1] -0.05% | [2] -5.15% | [3] 0.35% | [4] 1.4% | [5] 25.2% | [6] 14.4%

CCO/C=C1/N=C(c2ccc(OC)c(OC)c2)OC1=O
inactive: [1] -6.3% | [2] 5.6% | [3] 18.6% | [4] -67.8% | [5] -7.2% | [6] 12.2%

Nc1ncnc(N)c1NC(=O)c1cccc(-c2ccccc2)c1
inactive: [1] 2.85% | [2] 41.1% | [3] 23.9% | [4] 0.8% | [5] 34.9% | [6] -21.1%

CC(CC(O)CCCN(C)C)CC(C)(C)C (stereo not given)
inactive: [1] 46.5% | [2] 39.8% | [3] 43.4% | [4] 22.1% | [5] 24.3% | [6] 37.5%

CC(=O)C1CCC2C3CC=C4CC(O)CCC4(C)C3CCC12C (stereo not given)
inactive: [1] 26.4% | [2] 18.4% | [3] 23.8% | [4] 45.3% | [5] 37% | [6] 46.6%

CCOC(=O)/C(C#N)=C(\CC)c1ccccc1
inactive: [1] -8.5% | [2] -8.85% | [3] -3.85% | [4] -0.15% | [5] -8.85% | [6] -21.5%

CCN1C(=O)N(C)C(O)c2c1nc1ccccn1c2=O (stereo not given)
inactive: [1] -14.1% | [2] -8.35% | [3] -33.4% | [4] 3.65% | [5] -15.7% | [6] -19.6%

CN(C)c1ccc(/C=N/N=C2\C(=O)Nc3c(Cl)cc(Cl)cc32)cc1
active: [6] 78.8%
inactive: [1] 25.2% | [2] -0.25% | [3] 56.8% | [4] 43.1% | [5] 43.5%

CC1CCc2ccccc2N1C(=O)c1cccc([N+](=O)[O-])c1C(=O)O (stereo not given)
inactive: [1] -6.1% | [2] 2.7% | [3] 27.4% | [4] -11.6% | [5] 21.7% | [6] 5.5%

Cc1c2ccccc2nc(CS(=O)(=O)c2ccccc2)[n+]1[O-]
inactive: [1] -26.1% | [2] -13.2% | [3] -4.95% | [4] -60.5% | [5] -16.4% | [6] -6.1%

CCOc1ccnc2c(OC)c(C)c3nc4ccccc4nc3c12
inactive: [1] 7.6% | [2] -13.2% | [3] -4.65% | [4] 13.6% | [5] -7.3%
active: [6] 91%

CCN1CCCC(Nc2cc(C)nc(/N=C(\N)Nc3ccc(Cl)c(Cl)c3)n2)C1 (stereo not given)
active: [1] 97.2% | [2] 98% | [3] 98.4% | [4] 87.3% | [5] 96.1% | [6] 98%

COC(=O)C=Cc1ccc2nncnc2c1 (mixture of isomers)
inactive: [1] 24.1% | [2] 21.7% | [3] 8.15% | [4] 17.1% | [5] 36.4% | [6] -7.7%

CO[C@H]1C=C[C@]23c4cc5c(cc4CN(CC2O)[C@@H]3C1)OCO5 (stereo not given in full)
inactive: [1] 8.65% | [2] -11.7% | [3] 26.4% | [4] 12.6% | [5] 2.55% | [6] -20.9%

C/C=C/C(C/C=C(\C)CO[Si](C)(C)C(C)(C)C)O[Si](C)(C)C(C)(C)C (stereo not given)
inactive: [1] 1.1% | [2] -14.5% | [3] -6.45% | [4] -8.45% | [5] 4.9% | [6] 2.95%

CCN(CC)Cc1cc(N)cc(N=Nc2ccc3c(c2)c2ccccc2n3CC)c1O
inactive: [1] 29.2% | [2] 0% | [3] 12.4% | [4] 27.7% | [5] -3.4% | [6] 17.9%

CCOC(=O)CCc1nc2ccccc2[nH]1
inactive: [1] 0.6% | [2] -0.6% | [3] -0.3% | [4] 3.7% | [5] 0.5% | [6] -4.25%

CC1(C)N=C(N)N=C(N)N1c1ccc(CCCCc2ccccc2)cc1
inactive: [5] 50% | [6] 46.1%
active: [1] 99.6% | [2] 99.7% | [3] 99.8% | [4] 99.3%

CCOC(=O)CON
inactive: [1] -7.35% | [2] 1.9% | [3] -7.45% | [4] -51% | [5] -12.4% | [6] -5.8%

O=C1c2ccccc2C(O)N1CCc1c[nH]c2ccccc12 (stereo not given)
inactive: [1] 12.4% | [2] -24.1% | [3] -12.1% | [4] 8.2% | [5] 1.3% | [6] -10.9%

Nc1ccc(C2NC(=O)Cc3c2ccc2ccccc32)cc1 (stereo not given)
inactive: [1] 9.8% | [2] 9.7% | [3] 7.45% | [4] -43.4% | [5] 10.3% | [6] 13.6%
